# PubChem BioAssay (NCI)
# About 83,000 compounds went through this panel and 20% of them were active in at least one assay; those are over-represented in the sample as a whole.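 Note: values are percent growth. 100 is the growth of untreated cells, values between 100 and 0 indicate rising inhibition; between -100 and 0 indicates cell death.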 Unmarked numbers belong to inactive results. Calls of active or inactive are those of the source.
# System: HOP-62 NSCLC
# Assay: NCI-60 one-dose screen, 48 h (100 = growth as untreated, 0 = no growth, -100 = all killed)
# Details: 10 µM unless noted
# Procedure: Growth inhibition of the HOP-62 human Non-Small Cell Lung tumor cell line is measured as a screen for anti-cancer activity. Cells are grown in 96 well plates and exposed to the test compound for 48 hours. Compounds are tested at a single concentration, which is 10^-5 M for most compounds. The reported endpoint is percent growth (GI% or GIPRCNT), where numbers from 0 - 100% represent growth inhibition, and numbers from -100% - 0 represent cell death. For example, a value of 40 represents 60% growth inhibition. A value of 0 means no net growth occurred over the course of the experiment. A value of -40 indicates 40% of cells at the beginning of the experiment died by the end of the experiment. A value of -100 means all cells are dead at the end of the experiment.
# NCI-60 Human Tumor Cell Lines Screen was performed using the standard one-dose NCI protocol, which is described in more detail at https://dtp.cancer.gov/discovery_development/nci-60/default.htm.
# Compounds with GIPRCNT values below 10 were considered active. Activity score was based on GIPRCNT using the following formula: […]
# Score is 0 for GIPRCNT values of 100 or above, 50 for GIPRCNT values of 0, and 100 for GIPRCNT values of -100.
row,Structure (SMILES),growth
1,Cc1sc2nc(CSc3nnc(-c4ccco4)o3)[nH]c(=O)c2c1C,115%
2,Nc1c(C(=O)c2ccc(F)cc2)sc2nc3c(cc12)CCCC3,91.1%
3,COc1ccc(NC(=O)CSc2nc3ccccc3c(=O)n2Cc2cc(OC)c(OC)c(OC)c2)cc1,91.4%
4,COc1cc2nc(Cl)nc(NCCO)c2cc1OC,114%
5,CC/C=C\C/C=C\C[C@H]1C/C=C2/C(=O)C=C[C@H]2C/C=C\CCC(=O)O1,-23.6% (active)
6,CCC(c1cccc(Br)c1)C(C(=O)O)c1ccc(OC)cc1 (stereo not given),96.1%
7,Cc1nc(Nc2cccnc2)sc1C(=O)/C=C/c1ccc(Cl)cc1,15.6%
8,COC(=O)CCCCN=Cc1c(O)c(O)c(C(C)C)c2cc(C)c(-c3c(C)cc4c(C(C)C)c(O)c(O)c(C=NCCCCC(=O)OC)c4c3O)c(O)c12,27.3%
9,COc1ncc(-c2ccc3ncnc(Nc4cccc(Cl)c4)c3c2)cc1NS(=O)(=O)CCN1CCOCC1,17.5%
10,CC(C)C(C(=O)CCN(C)C)c1ccc(Cl)cc1 (stereo not given),98.4%
11,O=Nc1c(-c2c(O)[nH]c3ccc([N+](=O)[O-])cc23)[nH]c2ccc(O)cc12,-9.77% (active)
12,O=C(Nc1ccc(Br)c(Cl)c1)c1cc(F)ccc1O,0.0415% (active)
13,C=C1C(=O)O[C@H]2[C@H]1CC/C(Cn1cc(-c3ccccc3C(F)(F)F)nn1)=C\CC[C@@]1(C)O[C@@H]21,37.3%
14,O=c1oc2cc(OS(=O)(=O)c3ccccc3)c(Cl)cc2c2c1CCCCCC2,118%
15,COc1cc(CNC(=O)CCSc2nc3ccccc3c(=O)n2Cc2cc(OC)c(OC)c(OC)c2)cc(OC)c1OC,29.3%
16,Cc1ccc(S(=O)(=O)OCC(=O)Nc2ccc(C(=O)O)c(O)c2)cc1,100%
17,OC1CC2c3ccccc3C1c1ccccc12 (stereo not given),108%
18,COc1ccc(C(=O)/C=C/c2ccc(/C=C/c3cc(OC)c(OC)c(OC)c3)cc2)cc1,71%
19,CC[C@H](C)[C@@H]1NC(=O)[C@H]([C@@H](C)O)NC(=O)C(Cc2ccccc2)NC(=O)[C@@H]2CCCN2C(=O)C(C(C)C)NC(=O)C(Cc2ccccc2)NC(=O)CNC(=O)[C@@H]2CCCN2C1=O (stereo not given in full),76%
20,CC(=O)Nc1nc(C(=O)N2N=C(C)/C(=C/c3ccccc3)C2=O)cs1,99.8%

row,Structure (SMILES),growth
1,NCCSC(c1ccccc1)(c1ccccc1)c1ccccc1,40.8%
2,O=S(=O)(NCCNc1cc(-c2cn(-c3ccccc3)nc2-c2ccccc2)ccn1)c1ccc(F)cc1,98.8%
3,CC(C)[C@H](CO)Nc1nc(Nc2ccc(C(=O)NCCNS(=O)(=O)c3cccc4c(N(C)C)cccc34)c(Cl)c2)c2ncn(C(C)C)c2n1,1.86% (active)
4,CN(C)c1ccc(-c2ccc(-c3ccc(C(=N)N)cn3)o2)cc1,-69.8% (active)
5,Cc1cnc(NC(=O)C(Cc2ccccc2)NC(=O)c2ccccc2)s1 (stereo not given),84.1%
6,N#Cc1ccc(NC(=O)c2ccc3cccnc3c2O)cc1,14.6%
7,Cc1ccc(-c2csc3nc(C)c(CCCl)c(=O)n23)cc1,87.8%
8,O=C(c1ccncc1)N1N=C(c2ccc(Cl)cc2)CC1c1c[nH]c2ccccc12 (stereo not given),75.1%
9,CCOc1ccc(/C=C/C=N/NC(N)=S)cc1,106%
10,COc1cc2c(cc1OC)C1(C)N(CC2)C(=O)OC1(C)C (stereo not given),111%
11,CC(Cc1nnc(SCC(=O)Nc2ccc(I)cc2)n1N)c1ccccc1 (stereo not given),71%
12,CCOC(=O)c1cc(/C(=N\O)c2cc(OC)c(OC)c(OC)c2)n2cc(C)cc(C)c12,32.3%
13,CC(=O)N1Cc2ccccc2C(C)Cc2cc(Cl)ccc21 (stereo not given),102%
14,CCc1c(C(=O)Nc2ccc3ccccc3c2)[nH]c(C)c1C(C)=O,96.1%
15,COc1ccc(/C=C/c2nc(N3CCOCC3)c3nc(Cl)c(Cl)cc3n2)cc1OC,115%
16,COc1cc2c(cc1OCCCCn1c(-c3cc(=O)c4ccccc4o3)nc3ccccc31)N=C[C@@H]1CCCN1C2=O,105%
17,COc1ccc(/C=C/c2nc(N3CCOCC3)c3cc(F)c(F)cc3n2)cc1OC,86.8%
18,CCn1c(=O)c2c(=O)c3c4c(oc3oc2c2ccccc21)C(=O)c1ccccc1C4=O,80.3%
19,Cc1ccc(OCCn2c(C)nn(-c3ccc(Cl)cc3)c2=O)cc1,103%
20,Nc1c(C(=O)Nc2cccc(C(F)(F)F)c2)sc2nc3c(cc12)C(O)CCC3 (stereo not given),40.7%
